In PubChem BioAssay AID1259318 (Sanford-Burnham Center for Chemical Genomics, 2017):
The whole screen tested about 370,000 compounds, of which about 3,000 (0.81%) were called active.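 Rule for the calls: active = activity above about 14% (limit read from the data; passing the limit was not always enough); inactive = the rest.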 The full list was thinned out, with actives kept by preference.

Biological target: Nuclear receptor subfamily 1 group D member 1 (Homo sapiens) (UniProt P20393)
Assay: modulators of Rev-erb alpha DNA binding, primary screen, biochemical, FITC-DNA, fluorescence polarization, uHTS (AID 1259318);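 note: 0% = DMSO wells with 35 nM protein and 100% = DMSO wells with 750 nM protein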
Details: Rev-erbα–FITC-DNA binding, 90 min, at 10 µM, stronger effect = higher value

Nuclear receptor subfamily 1 group D member 1 (Homo sapiens), sequence (P20393 whole entry, looked up): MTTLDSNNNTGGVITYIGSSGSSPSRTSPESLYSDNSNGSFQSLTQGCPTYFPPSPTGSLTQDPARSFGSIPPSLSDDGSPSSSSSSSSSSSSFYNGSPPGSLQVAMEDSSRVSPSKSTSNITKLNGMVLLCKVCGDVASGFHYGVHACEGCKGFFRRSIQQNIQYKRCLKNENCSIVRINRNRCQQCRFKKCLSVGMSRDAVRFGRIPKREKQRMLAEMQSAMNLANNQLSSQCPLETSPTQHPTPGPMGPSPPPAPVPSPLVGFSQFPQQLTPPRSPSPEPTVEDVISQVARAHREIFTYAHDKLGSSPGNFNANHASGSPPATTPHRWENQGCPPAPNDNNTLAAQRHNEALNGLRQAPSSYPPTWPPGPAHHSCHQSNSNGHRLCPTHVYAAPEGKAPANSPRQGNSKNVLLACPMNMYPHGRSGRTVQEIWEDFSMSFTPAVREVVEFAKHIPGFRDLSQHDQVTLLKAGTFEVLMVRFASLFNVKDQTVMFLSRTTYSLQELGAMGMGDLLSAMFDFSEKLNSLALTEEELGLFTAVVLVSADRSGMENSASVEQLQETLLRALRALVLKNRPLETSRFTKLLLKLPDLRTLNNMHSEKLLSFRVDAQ

Structure (SMILES) | activity
c1ccc(-c2cc(-c3nnc4sc(-c5ccccn5)nn34)[nH]n2)cc1 | 22.2% (active)
O=C(CC12CC3CC(CC(C3)C1)C2)NCc1ccco1 | -3.49% (inactive)
COc1ccccc1N1CC(C(=O)Nc2ccc(S(=O)(=O)N3CCOCC3)cc2)CC1=O (stereo not drawn) | 2.07% (inactive)
CN(CC1CCCN(CCc2cccc(C(F)(F)F)c2)C1)C(=O)c1ccc2nc[nH]c2c1 (stereo not drawn) | 4.2% (inactive)
CC(C)C(C)NC(=O)COc1ncnc2ccccc12 (stereo not drawn) | 1.73% (inactive)
CCOc1ccc(NC(=O)CN(C)C(=O)CCSc2ccc(F)cc2)cc1OCC | -6.91% (inactive)
O=C(CS(=O)(=O)c1cn(Cc2cccc(F)c2)c2ccccc12)N1CCCCC1 | -9.9% (inactive)
N#Cc1ccc(-c2ccc(Cl)cc2)nc1Oc1ccc(F)cc1 | 6.3% (inactive)
CN1/C(=c2/s/c(=C3/C(=O)N(c4ccccc4)NC3=Nc3ccccc3)n(C)c2=O)C(C)(C)c2ccccc21 | 42.5% (active)
CCOC(=O)c1ccc(NC(=O)c2c(NCc3ccccc3)[nH]c(=O)[nH]c2=O)cc1 | 19.9% (active)
Nn1c(SCC(=O)Nc2cccc3ccccc23)nnc1-c1cc(-c2ccc(F)cc2)n[nH]1 | 0.84% (inactive)
COc1ccc(C(=O)CSc2nccc(=O)[nH]2)cc1 | 2.06% (inactive)
CCOC(=O)c1sc(=NC(=O)/C=C/c2cccs2)n(C)c1C | -0.21% (inactive)
COc1ccc(CCC(C)N2CCc3ccccc3C2)cc1 (stereo not drawn) | 1.36% (inactive)
CCN(CC)S(=O)(=O)c1ccc(C(=O)N2CCN(C3=NS(=O)(=O)c4ccccc43)CC2)cc1 | -1.88% (inactive)
O=c1cc(N2CCCCC2)c(-c2ccccc2)nn1Cc1cccc(F)c1 | 30.7% (active)
CC(C)(C)OC(=O)C[C@@H]1C/C=C\C[C@H](CC(=O)N[C@@H](CO)Cc2ccccc2)C(=O)N[C@H](Cc2ccccc2)COC1=O | -3.46% (inactive)
CC1(C)NC(=O)N(CC(=O)Nc2cc(C(F)(F)F)cc(C(F)(F)F)c2)C1=O | 3.72% (inactive)
COc1ccc(C(=O)CN2C(=O)NC3(CCc4ccccc43)C2=O)c(OC)c1 (stereo not drawn) | 6.28% (inactive)
O=C(Nc1ccc(O)cc1)c1ccccc1O | 3.46% (inactive)

Structure (SMILES) | activity
O=C(CC1SC(=Nc2ccccc2)N(Cc2ccccn2)C1=O)Nc1cccc(Cl)c1 (stereo not drawn) | 1.93% (inactive)
O=C(CSc1ccc2nnc(-c3ccccc3)n2n1)N1CCCc2ccccc21 | -1.89% (inactive)
C=C(C)C(=O)O[C@H]1C/C(C)=C\C(=O)/C=C(\C)[C@H](O)[C@@H]2OC(=O)C(=C)[C@@H]21 | -13.3% (inactive)
CN1C(=O)c2ccc(C(=O)Nc3ccc(Br)cn3)cc2C1=O | 73.7% (active)
Cc1cccc(C(=O)Nc2ccccc2C(=O)NCc2cccnc2)c1 | 0.06% (inactive)
Cc1ccc(CNC(=O)CC(NC(=O)c2ccccc2)c2ccccc2)cc1 (stereo not drawn) | -3.7% (inactive)
Cc1cc(NC(=O)CSc2nc(C(C)C)nc3sc4c(c23)CCC(C)C4)no1 (stereo not drawn) | 58.2% (active)
COC(=O)CSc1nc2c(c(C3CC=CCC3)c1C#N)CCC2 (stereo not drawn) | 0.02% (inactive)
Cc1cccc(NC(=O)c2cc(S(=O)(=O)N3CCC4(CC3)OCCO4)ccc2F)c1 | -2.46% (inactive)
O=C(COC(=O)c1cccc(Br)c1)Nc1cccc2c1C(=O)c1ccccc1C2=O | 114% (active)
CCOC(=O)c1cn[nH]c1NC(=S)Nc1ccccc1 | -3.54% (inactive)
CC(C)(C)N1CC(c2nc3ccccc3n2Cc2ccc(F)cc2)CC1=O (stereo not drawn) | -4.96% (inactive)
O=c1ccc2c(-c3ccccc3S(=O)(=O)O)c3ccc(O)c(O)c3oc-2c1O | -56.3% (inactive)
Cc1cc(C)c2nc(SCC(=O)N(C)C3CCS(=O)(=O)C3)cc(C)c2c1 (stereo not drawn) | 64% (active)
CC(O)COc1ccccc1 (stereo not drawn) | -2.15% (inactive)
Cc1nn2c(NCCN(C)C)c3c(nc2c1-c1ccccc1)CCC3 | -0.8% (inactive)
c1ccc2c(c1)nnn2-c1ccncc1 | 1.17% (inactive)
CCC1(C)OC(=O)N(C)C1=O (stereo not drawn) | -3.1% (inactive)
CCCCCCCCCc1ccc(OCCOCCOCCOCCOCCOCCOCCOCCOCCO)cc1 | 2.2% (inactive)
O=S(=O)(c1ccc(Br)cc1)c1nc(-c2ccccc2)oc1NCc1cccnc1 | 27.6% (active)

Structure (SMILES) | activity
O=C(CCc1nnc2ccc(NCc3ccccc3Cl)nn12)NCC1CCN(C2CCCC2)C1 (stereo not drawn) | -21.6% (inactive)
COc1cc(Cl)c(C)cc1NC(=O)COC(=O)c1cc(SC)ccc1Cl | 35.7% (active)
CCCNC(=S)NC1CC2CCCC(C1)N2CC(C)C (stereo not drawn) | 1.93% (inactive)
CCCn1c(N)c(C(=O)CSc2nc3ccccc3c(=O)n2-c2ccc(OC)cc2)c(=O)[nH]c1=O | -7.88% (inactive)
CN(C(=O)COc1ncnc2c1cnn2-c1ccccc1)C1CCCCC1 | 1.94% (inactive)
CSc1ccccc1NC(=O)CN(C)CC(=O)Nc1cccc(Br)c1 | -5.77% (inactive)
Oc1c(Br)cc(/C=N/NC(=S)NCC2CCCO2)cc1Br (stereo not drawn) | -2.6% (inactive)
Cc1nc(CNc2ncnc3ccc(-c4ccc5c(c4)OCO5)cc23)cs1 | -0.38% (inactive)
Cc1cc(NC(=O)CSc2nc3cc(Cl)ccc3c(=O)n2Cc2ccco2)no1 | 20.1% (active)
COCc1cc(C)nc(Nc2cc(C)ccc2C)c1C#N | 1.3% (inactive)
CCOc1nc(-c2ccc(OC)cc2)ccc1-c1noc(-c2cc(OC)c(OC)c(OC)c2)n1 | 26.3% (active)
COc1ccc(-c2nc3n(c(=O)c2C#N)CCS3)c(OC)c1 | 0.62% (inactive)
O=C(COC(=O)c1cc([N+](=O)[O-])ccc1NCc1ccccc1)NC1CCCCC1 | -4.56% (inactive)
COc1ccc(C(=O)OCCN(C)C2CN(Cc3cn(Cc4cccc(C)c4)nn3)S(=O)(=O)C2)cc1OC (stereo not drawn) | -5.04% (inactive)
COc1ccc(-n2ncc3c(N4CCc5ccccc54)ncnc32)cc1 | 56.3% (active)
CCCCCCSc1ccc(-c2nc3ccc(Cl)cn3c2NCc2ccccc2)cc1 | 24% (active)
CCOC(=O)c1c(C)[nH]c(C(=O)NCCN2CCOCC2)c1C | 1.96% (inactive)
CCOC(=O)c1c(NC(C)=O)sc2c(O)c(Br)ccc12 | -1.09% (inactive)
